Source: PubChem BioAssay
An excerpt weighted towards active compounds, which were near 19% of everything screened.
Pf growth 96h – Primary qHTS for delayed death inhibitors of the malarial parasite plastid, 96 hour incubation; hit rate 6.9% among 320,000; Potency, µM (top dose mostly 28.7 µM), without a hit: at the top dose activity change, negative = inhibition, actives largely listed as inhibitors; P. falciparum luciferase reporter growth, 96 h; further: potency means the concentration at half of the fitted maximal effect; on the % scale 0 is the no-effect control and ±100 the full control effect
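Cell-based qHTS: luciferase-tagged P. falciparum in erythrocytes (2% hematocrit, 0.05% parasitemia final) incubated with compounds for 96 hours, 37 C, 5% CO2; luciferase detection reagent then added and luminescence measured.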
SARS PLP yeast – qHTS of Yeast-based Assay for SARS-CoV PLP; Potency, µM (titrated, usually from 32.9 µM), for inactives: at the highest dose activity, positive = growth rescue, actives largely listed as activators; AID 485353, 2010; S. cerevisiae expressing SARS-CoV PLpro, growth rescue; hit rate 0.19% among 330,000; calls by dose curve; further: potency means the concentration at half of the fitted maximal effect; 0% is about no effect; nearly all actives have a fitted effect of over 55% in size
Shiga inhibitor – A qHTS for Small Molecule Inhibitors of Shiga Toxin; Vero cells, Shiga toxin protein synthesis inhibition reporter; inhibition, % at 38.7 µM; hit rate 9.2% among 290,000; AID 2315, 2010; in the data active means inhibition mostly above about 28%, no sharp cut-off; inactive means mostly below about 43%; further: 0% is about no effect
AMA1 RON2 block – qHTS for Inhibitors of AMA1-RON; Towards Development of Antimalarial Drug Lead: Primary Screen. Plasmodium falciparum AMA1 (3D7) - RON2 peptide interaction. AlphaScreen AMA1-biotinylated RON2 peptide binding. Potency, µM (highest dose often 58.2 µM), for inactives: at the top dose activity change, negative = inhibition, hits mostly inhibitors. hit rate 0.2% among 360,000;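 further: potency means the concentration at half of the fitted maximal effect; 0% = vehicle wells and -100% = peptide control; nearly all actives have a fitted effect of over 45% in size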
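AMA1 (3D7) with his tag at 25 nM final met compounds first, then biotinylated RON2 peptide at 25 nM; detection used donor plus acceptor beads, 10 µg/mL apiece, read by AlphaScreen after 30 min at room temperature.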
Pf growth 48h – Primary qHTS for delayed death inhibitors of the malarial parasite plastid, 48 hour incubation; P. falciparum luciferase growth in erythrocytes, 48 h; Potency, µM (doses to about 28.7 µM), for the others: at the highest dose activity change, negative = inhibition, actives largely listed as inhibitors; hit rate 5.9% among 310,000; further: potency means the concentration at half of the fitted maximal effect; on the % scale 0 is the no-effect control and ±100 the full control effect
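Here the parasites carry a stable luciferase gene and grow inside erythrocytes in Albumax-based RPMI medium with compound for one erythrocytic cycle. Activity is scored as loss of luminescent signal.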
Cycloheximide cs – Cycloheximide Counterscreen for Small Molecule Inhibitors of Shiga Toxin. cell reporter, cycloheximide protein synthesis inhibition counterscreen. max response, %. hit rate 12% among 300,000; in the data active means max response mostly above about 13%, no sharp cut-off; inactive means mostly below about 14%; further: read at 38.3 µM for the half of the compounds with a filed dose; 0% is about no effect
Starred values were filed as active, the others as inactive; ? = inconclusive; · = not tested or not shown; [ ] = remark or other dose. Unless noted, the call rests on the fitted dose curve; in most records, active means well fitted curve in the direction sought with a large enough effect; inconclusive means small, poorly fitted or top-dose-only effect, or another doubt; inactive means no such curve, though single readings can be large; an effect the other way counts as inactive or inconclusive.

SMILES	Pf growth 96h	SARS PLP yeast	Shiga inhibitor	AMA1 RON2 block	Pf growth 48h	Cycloheximide cs
CCCCN1C(=O)C(C(=O)OCc2ccccc2)CC2=C1CCCC2=O (stereo not drawn)	·	·	·	4%	·	·
CCOC(=O)C1(C)CCN1C(=O)c1ccc(C(C)(C)C)cc1 (stereo not drawn)	·	·	·	6%	·	·
Cc1cc2ncc(C(=O)Nc3ccccc3)c(C)n2n1	14%	-2%	-4	-1%	26%	2
CCOC(=O)c1sc(N)c(C(=O)Nc2ccccc2)c1C	3%	0%	46*	-2%	84%	27*
COc1ccccc1CCC(=O)N(Cc1ccccc1)c1c(N)n(Cc2ccccc2)c(=O)[nH]c1=O	8.3µM*	-9%	10	-13%	?	10
Fc1ccc(-c2cc3nc4c(c(N5CCOCC5)n3n2)CCCC4)cc1	-7%	-15%	95*	14%	10µM*	29*
CC1CCc2c(sc3ncn(CCO)c(=O)c23)C1 (stereo not drawn)	?	2%	64*	-13%	51%	38*
O=C(NCCN1CCOCC1)C1CCC(CNS(=O)(=O)c2ccc(Cl)cc2)CC1 (stereo not drawn)	·	-2%	-10	4%	0%	-4
CCN(/C(N)=N/c1nc(C)cc(C)n1)c1ccccc1	-4%	3%	20	69%	9%	13*
CCCOC(=O)c1ccc(NC(=O)c2ccccc2OC)cc1	22%	-19%	86*	24%	3%	26*
COc1cccc(CNc2nc3ccccc3n2C(C)C)c1O	?	0%	16	12%	?	9
CCOC(=O)N1C(=O)NC(=O)C1c1ccc(OC)cc1 (stereo not drawn)	·	·	·	7%	·	·
CCOc1ccccc1C(=O)N(Cc1ccc(C)o1)C1CCS(=O)(=O)C1 (stereo not drawn)	9%	9%	3	-9%	17%	-8
COc1cc(C(=O)Nc2ccc(S(=O)(=O)Nc3nccc(C)n3)cc2)c([N+](=O)[O-])cc1OC	?	1%	-5	15%	3%	-3
O=C(N/N=C/c1ccccn1)c1ccc([N+](=O)[O-])cc1	8.3µM*	3%	100*	45%	?	36*
COCCCNC(=S)NNC(=O)C1CC1c1ccc(C(C)(C)C)cc1 (stereo not drawn)	35%[1.15 µM]	-1%	1	88%	?	-3
O=c1nc(N2CCOCC2)nc(N/N=C/c2ccc3c(c2)OCO3)[nH]1	12µM*	2%	-2	28%	1%	-2
C/C(=N\NC(=O)c1ccc(Br)o1)c1cc2c(cc1NC(=O)CCC(=O)O)OCO2	-13%	-4%	34*	48%	-4%	19*
CC(=O)c1cccc(NC(=O)COC(=O)Cc2ccc(Cl)cc2)c1	14%	2%	·	24%	-23%	·
CC(=O)Nc1ccc(Nc2ncnc3c2cnn3-c2ccc(C)cc2C)cc1	276%	-11%	13	1%	-7%	6
COc1ccccc1[C@]1(C)ON(c2ccccc2C(F)(F)F)C1=O	0.83µM*	0%	·	22%	1µM*	·
COCCNC(=O)CN1N=C(c2ccc(OC)cc2)CCC1=O	9%	1%	-3	26%	24%	-3
Cc1ccc(NC(=O)c2ccc(NCCN)c([N+](=O)[O-])c2)cc1	?	6%	33*	-6%	?	20*
COCC(=O)N/N=C\c1ccc(OC/C=C/c2ccccc2)c(OC)c1	-3%	-2%	-4	43%	4.7µM*	-2
COCCNC(=O)c1cccc(OC2CCN(Cc3cccc(C(C)=O)c3)CC2)c1	0%	-2%	4	-6%	-10%	1
SMILES	Pf growth 96h	SARS PLP yeast	Shiga inhibitor	AMA1 RON2 block	Pf growth 48h	Cycloheximide cs
Cc1cc2c(NCc3ccccc3)ncnc2s1	3%	-12%	·	1%	?	3
CC(C)[C@H](NC(=O)OC(C)(C)C)C(=O)N1CCC(C(=O)N[C@@H](C)C(=O)Nc2ccc(F)cc2)CC1	0%	1%	33	20%	-13%	-2
CCOC(=O)N1CCN(C(=O)c2cc(C)no2)CC1	11%	-1%	-13	-2%	·	-9
COc1ccc2c(c1)CCc1c(C(=O)N(C)c3ccccc3)noc1-2	?	-7%	123*	-5%	86%	49*
COc1cccc(CN2CCN(Cc3ccc4c(NC(C)=O)cccc4n3)CC2CCO)c1 (stereo not drawn)	-18%	1%	-10	20%	-15%	-1
Cc1cccc(CS(=O)(=O)c2ncc(Cl)c(C(=O)NCc3ccccc3)n2)c1	0%	1%	38*	0%	32%	24*
COC(=O)c1ccc(NC(=O)c2ccccc2NS(C)(=O)=O)cc1	·	-2%	48*	5%	29%	24*
Cn1c(-c2ccc3c(c2)OCO3)cnc1NC(=O)CCC(=O)NCCc1ccccc1	·	-3%	65*	53%	19%	18*
O=C(c1cnn(-c2ccccc2)c1)c1ccccc1O	468%	-13%	75*	-8%	366%	70*
CCCN(CCC)C(=O)Nc1cc(Cl)ccc1OC	?	0%	15	18%	-29%	6
Cn1c(SCC(=O)NC2CCCCC2)nnc1-c1ccccn1	7%	-4%	-33	-13%	13%	5
O=C(Nc1ccc(N2CCN(C(=O)c3ccc(Cl)cc3)CC2)cc1)c1ccc([N+](=O)[O-])o1	?	-1%	11	-6%	3.3µM*	6
Cc1ccc(-c2cn(-c3ccc(OC(F)F)cc3)c3[n+]2CCCCC3)cc1	?	0%	-6	-2%	1.3µM*	7
N/C(=N\OC(=O)COc1ccc2ccccc2c1Br)c1cccnc1	45%	-1%	103*	·	3%	16*
COc1ccccc1NC(=O)N1c2ccc(F)cc2CCC1C (stereo not drawn)	4.7µM*	-3%	13	-8%	-16%	8
Cc1cccc(NC(=O)C(=O)NCC2CCCO2)c1 (stereo not drawn)	10%	0%	51*	2%	143%	43*
NC(=O)c1c(NC(=O)c2ccc(F)cc2)sc2c1CCC2	6%	11%	45*	-2%	131%	53*
Fc1ccccc1/C=N/Nc1nc2ccccc2o1	?	0%	79*	34%	144%	50*
CCOc1ccc(-n2c(SCC(N)=O)nc3sc4c(c3c2=O)CCN(C)C4)cc1	0.66µM*	0%	-6	-9%	1.5µM*	-1
